Active and inactive are the calls of the source.
Columns and labels:
[1] = biological target: Albumin (Bos taurus) (UniProt P02769); assay: bovine serum albumin binders on microarray, profiling panel, artefact control for SMM control protein annotation, biochemical, small-molecule microarray, Alexa647 label, 635/667 nm fluorescence (AID 1118); conditions: BSA-A647 binding, fluorescence 635 nm, higher = more signal;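 further: score merges 667 nm emission intensity and signal-to-noise per printed compound spot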
Sequence of Albumin (Bos taurus) (P02769 whole entry, looked up): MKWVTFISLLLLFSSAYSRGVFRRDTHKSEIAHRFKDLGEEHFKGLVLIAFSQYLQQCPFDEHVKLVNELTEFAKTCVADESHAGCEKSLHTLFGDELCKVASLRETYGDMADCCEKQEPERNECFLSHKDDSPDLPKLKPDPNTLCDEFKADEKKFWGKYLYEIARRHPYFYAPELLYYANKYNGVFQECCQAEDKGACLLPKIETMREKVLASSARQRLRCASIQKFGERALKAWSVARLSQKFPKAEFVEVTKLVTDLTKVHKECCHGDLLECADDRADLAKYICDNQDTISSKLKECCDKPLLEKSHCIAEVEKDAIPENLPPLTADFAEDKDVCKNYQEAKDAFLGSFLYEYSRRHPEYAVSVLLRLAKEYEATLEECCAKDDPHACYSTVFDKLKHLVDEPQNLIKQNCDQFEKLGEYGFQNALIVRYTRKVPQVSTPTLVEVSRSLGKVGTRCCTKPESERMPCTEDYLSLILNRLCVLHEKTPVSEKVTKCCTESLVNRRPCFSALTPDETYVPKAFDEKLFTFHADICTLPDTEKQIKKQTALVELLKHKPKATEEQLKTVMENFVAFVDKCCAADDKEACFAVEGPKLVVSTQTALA

[2] = small-molecule microarray binders of probe aXIP, primary screen, biochemical, NeuroSMM set, 635/667 nm fluorescence (AID 1119); conditions: higher = more signal, called active from +8 up or from −8 down;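 further: probe is the protein aXip251-270 applied at 1 µg/mL to compound-printed slides; binding of probe to printed compounds measured as 667 nm fluorescence plus signal to noise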
[3] = small-molecule binders of probe aNOTCH3, primary screen, biochemical, small-molecule microarray, 635/667 nm fluorescence (AID 1120); conditions: higher = more signal;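 further: probe is a biotin-tagged antibody raised against NOTCH3 rather than NOTCH3 protein; score merges spot fluorescence near 667 nm with spot signal to noise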
[4] = small-molecule binders of probe aNOTCH2, primary screen, biochemical, small-molecule microarray, 635/667 nm fluorescence (AID 1121); conditions: higher = more signal;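 further: score merges feature fluorescence read at 667 nm with its signal to noise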
[5] = biological target: Carbonic anhydrase 2 (Homo sapiens) (UniProt P00918); assay: CAII small-molecule binders, profiling panel, biochemical, small-molecule microarray, Alexa647-labelled CAII (AID 1122); conditions: CAII-A647 binding fluorescence, higher = more signal
[6] = COS7 lysate on small-molecule microarray, probe aHis, 635 nm (AID 1123); conditions: COS7 cell lysate, fluorescence, higher = more signal;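 further: z-score combines 667nm fluorescence intensity with signal-to-noise per printed compound spot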
[7] = compound binding in COS7 lysate, probe aLAP1, primary screen, cell lysate, small-molecule microarray (AID 1124); conditions: probe aLAP1, fluorescence, higher = more signal;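 further: lysate comes from COS7 cells expressing LAP1 and is applied at 0.3 µg/mL; score merges spot fluorescence near 667 nm with signal-to-noise over triplicate slides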
[8] = system: Sam68 (KHDRBS1); assay: Sam68 small-molecule binders, primary screen, biochemical, small-molecule microarray, 635 nm fluorescence (AID 1125); conditions: small-molecule microarray binding, higher = more signal;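 further: score merges 667 nm channel intensity with signal to noise over triplicate slides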
[9] = system: Chordin-like protein 2 (CHRDL2); assay: CHRDL2 small-molecule binders, primary screen, biochemical, small-molecule microarray, 635 nm fluorescence (AID 1126); conditions: small-molecule microarray binding, fluorescence 635 nm; higher = more signal;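 further: printed compound slides probed with Chrdl2 protein at 4 µg/mL for 1 h at 4 C; score merges 667 nm emission intensity with signal to noise over three replicate slides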
[10] = biological target: Concanavalin-A (Canavalia ensiformis) (UniProt P02866); assay: ConA small-molecule binders, primary screen, artefact control for SMM control protein annotation, biochemical, small-molecule microarray, Alexa647 label, 635 nm (AID 1127); conditions: ConA-A647 binding fluorescence, higher = more signal;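 further: z combines 667 nm emission intensity with signal-to-noise across three replicate slides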
Sequence of Concanavalin-A (Canavalia ensiformis) (P02866 whole entry, looked up): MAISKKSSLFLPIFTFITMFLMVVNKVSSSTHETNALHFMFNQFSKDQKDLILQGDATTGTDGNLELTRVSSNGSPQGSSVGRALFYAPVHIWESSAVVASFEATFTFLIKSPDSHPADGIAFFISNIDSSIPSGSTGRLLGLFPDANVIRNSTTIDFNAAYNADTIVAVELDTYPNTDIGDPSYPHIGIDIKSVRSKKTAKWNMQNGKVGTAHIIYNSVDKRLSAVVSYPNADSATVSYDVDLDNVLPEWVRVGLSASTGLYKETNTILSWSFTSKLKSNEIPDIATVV

[11] = anti-His antibody binders, primary screen, artefact control for SMM control protein annotation, biochemical, small-molecule microarray, 635 nm fluorescence (AID 1128); conditions: anti-His Alexa647 antibody binding, higher = more signal;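 further: score merges feature fluorescence with signal-to-noise for each printed compound spot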
[12] = system: Human papillomavirus type 1a E7 protein (residues 1-88); assay: HPV1a E7 small-molecule binders, primary screen, biochemical, small-molecule microarray, residues 1-88, 635 nm (AID 1129); conditions: small-molecule microarray binding, fluorescence 635 nm; higher = more signal
[13] = biological target: Focal adhesion kinase 1 (Homo sapiens) (UniProt Q05397); assay: small-molecule microarray binders of FAK, primary screen, biochemical, 635/667 nm fluorescence, BSA, DTT (AID 1130); conditions: PTK2 binding, 635 nm fluorescence, higher = more signal;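 further: composite of spot emission at 667 nm and signal to noise over triplicate slides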
Sequence of Focal adhesion kinase 1 (Homo sapiens) (Q05397 whole entry, looked up): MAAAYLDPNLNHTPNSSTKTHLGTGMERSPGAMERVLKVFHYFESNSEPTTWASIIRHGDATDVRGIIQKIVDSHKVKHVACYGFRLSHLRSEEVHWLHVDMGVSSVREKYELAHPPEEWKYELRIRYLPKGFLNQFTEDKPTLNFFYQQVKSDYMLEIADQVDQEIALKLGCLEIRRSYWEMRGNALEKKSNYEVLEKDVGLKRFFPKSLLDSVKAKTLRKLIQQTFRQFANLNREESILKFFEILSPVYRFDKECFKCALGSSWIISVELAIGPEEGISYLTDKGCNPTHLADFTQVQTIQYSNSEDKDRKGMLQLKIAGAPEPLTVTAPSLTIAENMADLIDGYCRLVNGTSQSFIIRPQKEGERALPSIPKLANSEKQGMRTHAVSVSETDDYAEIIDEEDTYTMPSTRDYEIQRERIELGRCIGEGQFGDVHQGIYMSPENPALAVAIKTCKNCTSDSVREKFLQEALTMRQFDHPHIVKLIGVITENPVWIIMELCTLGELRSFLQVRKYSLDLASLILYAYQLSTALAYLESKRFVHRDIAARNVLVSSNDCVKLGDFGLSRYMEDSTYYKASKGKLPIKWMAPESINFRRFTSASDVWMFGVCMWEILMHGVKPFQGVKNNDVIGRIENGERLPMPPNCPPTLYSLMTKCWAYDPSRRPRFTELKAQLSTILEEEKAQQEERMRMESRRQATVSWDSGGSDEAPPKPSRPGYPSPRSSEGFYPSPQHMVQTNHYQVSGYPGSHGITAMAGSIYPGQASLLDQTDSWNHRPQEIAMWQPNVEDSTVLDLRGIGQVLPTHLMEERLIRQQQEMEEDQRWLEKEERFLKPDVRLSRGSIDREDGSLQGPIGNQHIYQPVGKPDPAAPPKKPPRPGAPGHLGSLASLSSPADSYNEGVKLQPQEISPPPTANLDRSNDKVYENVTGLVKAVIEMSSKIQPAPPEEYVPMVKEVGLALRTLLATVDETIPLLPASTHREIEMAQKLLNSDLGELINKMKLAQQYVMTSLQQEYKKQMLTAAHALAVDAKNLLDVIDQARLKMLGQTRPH

[14] = system: Fibrinogen (Alexa647-labelled); assay: fibrinogen binders on compound microarrays, profiling panel, artefact control for SMM control-protein annotation, biochemical, small-molecule microarray, 635/667 nm fluorescence (AID 1131); conditions: fibrinogen-A647 binding fluorescence, higher = more signal;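 further: z-score merges 667 nm fluorescence with per-spot signal-to-noise over triplicate slides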
[15] = biological target: Follistatin (Homo sapiens) (UniProt P19883); assay: follistatin binders on small-molecule microarrays, primary screen, biochemical, small-molecule microarray, 635/667 nm fluorescence (AID 1132); conditions: FST binding, 635 nm fluorescence, higher = more signal
Sequence of Follistatin (Homo sapiens) (P19883 whole entry, looked up): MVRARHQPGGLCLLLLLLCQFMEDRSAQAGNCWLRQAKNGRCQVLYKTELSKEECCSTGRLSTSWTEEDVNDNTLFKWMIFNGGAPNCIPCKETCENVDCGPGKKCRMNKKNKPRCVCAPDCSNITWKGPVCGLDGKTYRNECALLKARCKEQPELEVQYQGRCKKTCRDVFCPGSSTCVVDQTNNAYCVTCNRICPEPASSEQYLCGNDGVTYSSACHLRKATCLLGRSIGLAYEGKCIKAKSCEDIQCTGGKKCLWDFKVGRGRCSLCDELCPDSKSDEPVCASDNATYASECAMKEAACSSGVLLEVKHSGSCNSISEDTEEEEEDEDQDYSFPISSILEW

[16] = biological target: Fibroblast growth factor 2 (Homo sapiens) (UniProt P09038); assay: FGF2 binders on small-molecule microarrays, primary screen, biochemical, small-molecule microarray, 635/667 nm fluorescence (AID 1133); conditions: small-molecule microarray binding, FGF2, fluorescence 635/667; higher = more signal
Sequence of Fibroblast growth factor 2 (Homo sapiens) (P09038 whole entry, looked up): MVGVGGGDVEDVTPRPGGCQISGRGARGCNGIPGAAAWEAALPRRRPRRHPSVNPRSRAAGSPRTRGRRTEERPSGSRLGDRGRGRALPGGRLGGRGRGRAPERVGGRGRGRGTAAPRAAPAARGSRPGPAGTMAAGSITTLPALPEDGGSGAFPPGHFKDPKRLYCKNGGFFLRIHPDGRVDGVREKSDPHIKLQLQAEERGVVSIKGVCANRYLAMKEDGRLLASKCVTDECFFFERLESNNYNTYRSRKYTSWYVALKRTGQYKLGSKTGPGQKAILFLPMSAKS

[17] = mitochondrial membrane potential change in A549 cells, profiling panel, cell-based, JC-1 fluorescence, basal, 24 h, 100 nL (AID 1138); conditions: higher = more signal;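 further: A549 lung adenocarcinoma cells under basal conditions with no added stimulus; test concentration not given here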
[18] = system: Lefty1; assay: Lefty1 binders on small-molecule microarrays, primary screen, biochemical, small-molecule microarray, 635/667 nm fluorescence (AID 1139); conditions: small-molecule microarray binding, fluorescence 635/667; higher = more signal
[19] = system: wheat germ agglutinin (Triticum aestivum), Alexa647-labelled; assay: wheat germ agglutinin binders on compound microarrays, profiling panel, artefact control for SMM control-protein annotation, biochemical, small-molecule microarray, 635/667 nm fluorescence (AID 1140); conditions: WGA-A647 binding, 635 nm fluorescence, higher = more signal;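 further: score merges 667 nm feature emission with signal to noise over triplicate slides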
[20] = biological target: Luciferin 4-monooxygenase (Photinus pyralis) (UniProt P08659); assay: firefly luciferase enzyme inhibitors, primary screen, biochemical, luminescence, purified enzyme, 2006 set (AID 1141); conditions: SteadyGlo luminescence, 30 min, higher = more signal, called active from +8 up or from −8 down;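 further: cell-free assay with purified firefly luciferase at 100 ng per well in PBS; test concentration not given here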
Sequence of Luciferin 4-monooxygenase (Photinus pyralis) (P08659 whole entry, looked up): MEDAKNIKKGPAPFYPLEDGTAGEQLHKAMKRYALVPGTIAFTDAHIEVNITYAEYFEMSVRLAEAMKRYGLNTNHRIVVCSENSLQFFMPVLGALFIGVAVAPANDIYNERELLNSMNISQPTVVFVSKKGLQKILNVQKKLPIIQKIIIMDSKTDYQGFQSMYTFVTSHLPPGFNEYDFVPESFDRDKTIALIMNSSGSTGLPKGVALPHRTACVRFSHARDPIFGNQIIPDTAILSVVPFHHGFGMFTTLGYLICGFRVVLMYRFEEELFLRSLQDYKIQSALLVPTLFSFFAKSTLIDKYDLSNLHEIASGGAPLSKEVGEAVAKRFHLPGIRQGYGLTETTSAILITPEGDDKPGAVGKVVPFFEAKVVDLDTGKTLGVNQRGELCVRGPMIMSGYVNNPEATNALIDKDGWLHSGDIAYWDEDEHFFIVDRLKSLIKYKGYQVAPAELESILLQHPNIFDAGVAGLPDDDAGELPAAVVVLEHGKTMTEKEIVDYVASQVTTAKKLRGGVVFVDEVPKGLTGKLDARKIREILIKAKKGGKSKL

| Compound | composite z-score [1] | composite Z-score [2] | composite z-score [3] | composite z-score [4] | composite z-score [5] | composite z-score [6] | composite z-score [7] | composite z-score [8] | composite z-score [9] | composite z-score [10] | composite z-score [11] | composite z-score [12] | composite z-score [13] | composite z-score [14] | composite z-score [15] | composite z-score [16] | z-score [17] | composite z-score [18] | composite z-score [19] | z-score [20] |
| --- | --- | --- | --- | --- | --- | --- | --- | --- | --- | --- | --- | --- | --- | --- | --- | --- | --- | --- | --- | --- |
| C=CCOC(=O)[C@@H]1[C@H]2C(=O)O[C@H](c3ccccc3)[C@H](c3ccccc3)N2[C@H](c2ccc(OCCOC(=O)[C@@H]3C[C@@H]4C(=O)N5CCC[C@H]5C(=O)N4[C@@H]3c3cccc(OCCO)c3)cc2)[C@@]12C(=O)Nc1ccc(I)cc12 | 0.226 | -0.244 (inactive) | -0.055 | -0.101 | 0.0553 | 1.34 | 0.167 | 1.29 | 1 | 1.14 | 1.16 | 1.07 | 0.468 | 0.4 | 1.43 | 1.92 | -1.17 | 1.42 | 0.504 | 1.13 (inactive) |
| COCCOC(=O)N1C(=O)[C@@]2(c3cc(C#CCC(C(=O)OC)C(=O)OC)ccc31)[C@H](C(=O)N1CCCCCCC1)[C@H]1C(=O)O[C@H](c3ccccc3)[C@H](c3ccccc3)N1[C@@H]2c1ccc(O)cc1 | -0.0345 | 0.604 (inactive) | 0.996 | 0.222 | 0.387 | 2.34 | 2.4 | 1.31 | 1.29 | 0.783 | 2.63 | 1.16 | 0.598 | 0.59 | 1.07 | 1.5 | -0.909 | 0.972 | 1.13 | 0.414 (inactive) |
| COCCOC(=O)N1C(=O)[C@@]2(c3cc(C#CCNC(N)=O)ccc31)[C@H](c1ccc(OCCO)cc1)N1[C@H](c3ccccc3)[C@H](c3ccccc3)OC(=O)[C@H]1[C@@H]2C(=O)N1CCN(c2ncccn2)CC1 | 0.358 | 0.764 (inactive) | 0.31 | 0.09 | 0.2 | 0.887 | 0.558 | 1.29 | 0.908 | 1.11 | 0.122 | 1.09 | 1.58 | 0.72 | 1.41 | 1.24 | -1.57 | 0.411 | 0.447 | -1.23 (inactive) |
| Cc1ccc(S[C@]2(C(=O)NCc3ccccc3)CC(=O)N(C3Cc4ccccc4C3)[C@@H]2c2ccc(CO)cc2I)cc1 | 0.254 | 3.63 (inactive) | -0.187 | -0.0716 | 0.341 | 0.401 | 0.458 | 0.269 | -0.224 | -0.462 | -1.12 | -0.621 | -0.17 | -0.151 | -0.328 | -0.244 | 1.24 | -0.582 | 0.146 | -1.26 (inactive) |
| Cc1ccc(S[C@]2(C(=O)O)CC(=O)N(C3CCCCC3)[C@@H]2c2ccc(CO)cc2)cc1 | 0.242 | 0.842 (inactive) | -0.398 | 0.0394 | 0.714 | 1.29 | 0.975 | 1.31 | -0.134 | 1.16 | 2.04 | 1.16 | 0.552 | 0.991 | 0.271 | 0.257 | 0.991 | -0.776 | 0.899 | 0.186 (inactive) |
| O=C1O[C@H](c2ccccc2)[C@H](c2ccccc2)N2[C@H]1[C@@H](C(=O)N1CCCCCCC1)[C@]1(C(=O)Nc3ccccc31)[C@H]2c1ccc(O)cc1 | 0.052 | 8.41 (active) | 2.34 | 1.24 | 0.764 | 4.65 | 1.65 | 1.31 | 1.71 | 1.17 | 3.64 | 1.34 | 3.9 | 0.514 | 1.55 | 1.54 | 0.0754 | 1.85 | 1.77 | -0.809 (inactive) |
| O=C1O[C@H](c2ccccc2)[C@H](c2ccccc2)N2[C@H]1[C@@H](C(=O)N1CCCCCCC1)[C@]1(C(=O)Nc3ccc(C#CCCO)cc31)[C@H]2c1ccc(OCCO)cc1 | 0.853 | 10.2 (active) | 2.34 | 1.12 | 1.11 | 5.12 | 1.12 | 1.37 | 1.62 | 1.19 | 2.99 | 1.36 | 5.23 | 0.97 | 1.52 | 1.27 | -0.421 | 1.92 | 1.64 | -0.264 (inactive) |
| CCCCC(O)C1C=CC2C(=O)N(Cc3ccccc3)C(=O)C2N1n1cnnc1 (stereo not given) | -0.0045 | 0.406 (inactive) | 0.0039 | -0.101 | 0.644 | 1.4 | 0.0713 | 1.01 | -0.0652 | 0.216 | 2.39 | 0.433 | 0.242 | 0.892 | 0.457 | -0.0025 | -0.721 | 0.289 | 0.652 | 1.48 (inactive) |
| CCOC(=O)C[C@H]1[C@H](OC(=O)c2ccc(C(=O)c3ccccc3)cc2)[C@@H](NC(=O)C2CCCCC2)c2cc(OCCCO)ccc2N1C(=O)Cc1ccc(OC)cc1 | 0.442 | 0.442 (inactive) | 0.18 | 0.208 | 0.106 | 0.954 | 1.04 | 0.693 | 0.386 | 0.312 | 0.027 | 0.785 | 0.494 | 0.441 | 0.432 | 0.0799 | 1.36 | 0.942 | 0.221 | 0.13 (inactive) |
| CN(C)C(=O)[C@@]1(CCC(=O)OC(C)(C)C)N=C(c2ccc(OCCCO)cc2)O[C@H]1c1ccccc1N=[N+]=[N-] | 1.03 | 0.0421 (inactive) | 0.315 | -0.0129 | 0.812 | 3.31 | 1.25 | 1.3 | -0.18 | 1.11 | 0.546 | 1.32 | 0.162 | 1.04 | 1.45 | 1.58 | 1.15 | 0.722 | 1.01 | -7.12 (inactive) |
| CCN(CC)c1ccc(N2CC=CC34O[C@@H]5/C=C\CCCOC(=O)C5[C@H]3C(=O)N(CCCCCO)[C@@H]4C2=O)cc1 (stereo not given in full) | 0.567 | 0.226 (inactive) | -0.402 | -0.198 | 0.342 | -0.343 | 0.0397 | -1.83 | -1.2 | -0.518 | -0.617 | -1.39 | -0.722 | -2.57 | -0.785 | -1.26 | 0.965 | -0.758 | -1.19 | -0.918 (inactive) |
| O=C1C2C=CC(C(O)c3ccccn3)N(Nc3ccccc3)C2C(=O)N1c1ccccc1 (stereo not given) | 1.03 | 0.959 (inactive) | -0.0026 | -0.0995 | 0.824 | 0.696 | -0.247 | -0.419 | -0.493 | 0.36 | 0.0213 | 0.0731 | 0.478 | 0.339 | 0.0784 | -0.424 | 0.327 | 0.144 | 1.14 | -1.08 (inactive) |
| COc1ccc([Si](C)(C)[C@@H]2[C@@H](CC(=O)N3Cc4ccccc4C[C@H]3CO)O[C@]3(C(=O)N(Cc4cccc(N5CCCCC5=O)c4)c4ccccc43)[C@H]2C)cc1 | -0.565 | 0.436 (inactive) | 0.0425 | -0.133 | -0.0599 | 0.977 | 0.426 | 1.29 | 1.28 | 1.13 | 1.02 | 1.13 | 0.739 | 0.641 | 1.36 | 1.57 | -0.96 | 1.5 | 0.676 | 0.227 (inactive) |
| CN(C)C(=O)[C@@]1(CCS(=O)(=O)c2ccccc2)N=C(c2ccc(OCCCO)cc2)O[C@H]1c1ccccc1CN=[N+]=[N-] | 0.9 | 0.24 (inactive) | 0.167 | -0.0478 | 0.553 | 2.45 | 0.527 | 1.3 | 0.205 | 1.08 | 1.78 | 1.25 | 0.642 | 1.06 | 0.871 | 0.513 | -0.0571 | 0.49 | 0.915 | 0.628 (inactive) |
| O=C1C[C@@](C(=O)O)(c2ccc([N+](=O)[O-])cc2)[C@@H](c2ccc(CO)cc2)N1CC12CC3CC(CC(C3)C1)C2 | 0.656 | -0.261 (inactive) | 0.18 | 0.0362 | 0.46 | 1.74 | 0.611 | 1.19 | -0.346 | 0.687 | 1.2 | 1.19 | 0.486 | 0.732 | 0.563 | -0.119 | 2.19 | 0.43 | 1.02 | -0.162 (inactive) |
| COCC(=C=CC[C@@H](O)c1ccccc1OCCO)C[C@@H](O)c1ccccn1 | -0.203 | -0.422 (inactive) | -0.0043 | -0.117 | 0.777 | 1.28 | 0.583 | 0.86 | -0.0696 | 0.742 | -0.415 | 0.845 | 0.287 | -0.853 | 0.968 | 0.466 | -0.00359 | 0.913 | 0.293 | -0.578 (inactive) |

From PubChem BioAssay
